The campaign covered roughly 5,500 compounds. About 2,000 (36%) were called active. About 18% were inconclusive and are not listed. No stated cut-off is given here; in the data, active means normalized growth mostly below about 0.91 (no sharp cut-off); inconclusive means no clear call, values can overlap the other calls; inactive means mostly above about 0.92. The list shows a part of the results.
Assay: chemical genetic growth profiling, strain panel (AID 1159580);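 further: tested at 20 µM; growth read once vehicle control cultures reached saturation at 30 °C; 1 = growth at the plate median or of vehicle wells; lower values mean less growth of the strain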
Details: growth OD

Measured: normalized growth

CCCCc1nc(Cl)c(CO)n1Cc1ccc(-c2ccccc2-c2nn[nH]n2)cc1
inactive: S. cerevisiae deletion strains, locus YJR075W, strain HOC1, active compounds read low 0.999 | S. cerevisiae deletion strains, locus YKL009W, strain mrt4, active compounds read low 0.985 | S. cerevisiae deletion strains, locus YKL068W, active compounds read low 0.997 | S. cerevisiae deletion strains, locus YKL085W, strain MDH1 (second series), active compounds read low 0.992 | S. cerevisiae deletion strains, locus YKL085W, strain MDH1, active compounds read low 0.992 | S. cerevisiae deletion strains, locus YKL160W, strain elf1, active compounds read low 0.991 | S. cerevisiae deletion strains, locus YKL190W, strain CNB1, active compounds read low 1.01 | S. cerevisiae deletion strains, locus YKR001C, strain vps1, active compounds read low 0.99 | S. cerevisiae deletion strains, locus YKR026C, strain gcn3, active compounds read low 0.988 | S. cerevisiae deletion strains, locus YKR091W, strain srl3, active compounds read low 0.991 | S. cerevisiae deletion strains, locus YLL001W, strain dnm1, active compounds read low 0.98 | S. cerevisiae deletion strains, locus YLL026W, active compounds read low 0.992 | S. cerevisiae deletion strains, locus YLL041C, strain sdh2, active compounds read low 0.992 | S. cerevisiae deletion strains, locus YLR027C, strain aat2, active compounds read low 0.993 | S. cerevisiae deletion strains, locus YLR039C, strain RIC1, active compounds read low 1.02 | S. cerevisiae deletion strains, locus YLR058C, strain SHM2, active compounds read low 0.997 | S. cerevisiae deletion strains, locus YLR102C, strain apc9, active compounds read low 0.994 | S. cerevisiae deletion strains, locus YLR113W, strain HOG1, active compounds read low 1.01 | S. cerevisiae deletion strains, locus YLR221C, strain rsa3, active compounds read low 0.987 | S. cerevisiae deletion strains, locus YLR258W, strain gsy2, active compounds read low 0.998 | S. cerevisiae deletion strains, locus YLR262C, strain YPT6 (second series), active compounds read low 0.995 | S. cerevisiae deletion strains, locus YLR262C, strain YPT6, active compounds read low 1.04 | S. cerevisiae deletion strains, locus YLR268W, strain sec22, active compounds read low 0.999 | S. cerevisiae deletion strains, locus YLR320W, strain mms22, active compounds read low 0.985 | S. cerevisiae deletion strains, locus YLR330W, strain CHS5, active compounds read low 1.01 | S. cerevisiae deletion strains, locus YLR342W, strain FKS1 (second series), active compounds read low 0.997 | S. cerevisiae deletion strains, locus YLR342W, strain FKS1, active compounds read low 1.01 | S. cerevisiae deletion strains, locus YLR357W, strain rsc2, active compounds read low 0.993 | S. cerevisiae deletion strains, locus YLR370C, strain arc18, active compounds read low 0.987 | S. cerevisiae deletion strains, locus YLR371W, strain rom2, active compounds read low 0.997 | S. cerevisiae deletion strains, locus YLR384C, strain iki3, active compounds read low 0.974 | S. cerevisiae deletion strains, locus YLR418C, strain cdc73, active compounds read low 1 | S. cerevisiae deletion strains, locus YML016C, strain PPZ1, active compounds read low 1 | S. cerevisiae deletion strains, locus YML032C, strain rad52, active compounds read low 1 | S. cerevisiae deletion strains, locus YML120C, strain ndi1, active compounds read low 0.981 | S. cerevisiae deletion strains, locus YML124C, strain tub3, active compounds read low 0.997 | S. cerevisiae deletion strains, locus YMR058W, strain fet3, active compounds read low 1 | S. cerevisiae deletion strains, locus YMR078C, strain ctf18, active compounds read low 0.999 | S. cerevisiae deletion strains, locus YMR125W, strain sto1, active compounds read low 0.982 | S. cerevisiae deletion strains, locus YMR129W, active compounds read low 0.994 | S. cerevisiae deletion strains, locus YMR205C, strain PFK2, active compounds read low 0.998 | S. cerevisiae deletion strains, locus YMR223W, strain ubp8, active compounds read low 1 | S. cerevisiae deletion strains, locus YMR231W, strain pep5, active compounds read low 0.982 | S. cerevisiae deletion strains, locus YMR263W, strain SAP30, active compounds read low 1.02 | S. cerevisiae deletion strains, locus YMR307W, strain GAS1, active compounds read low 0.911 | S. cerevisiae deletion strains, locus YNL067W, strain RPL9B, active compounds read low 1.02 | S. cerevisiae deletion strains, locus YNL071W, strain lat1, active compounds read low 1 | S. cerevisiae deletion strains, locus YNL128W, strain TEP1, active compounds read low 1.01 | S. cerevisiae deletion strains, locus YNL153C, strain GIM3, active compounds read low 1.01 | S. cerevisiae deletion strains, locus YNL183C, strain NPR1, active compounds read low 1.01 | S. cerevisiae deletion strains, locus YNL209W, strain ssb2, active compounds read low 0.979 | S. cerevisiae deletion strains, locus YNL233W, strain BNI4, active compounds read low 1.02 | S. cerevisiae deletion strains, locus YNL248C, strain rpa49, active compounds read low 0.996 | S. cerevisiae deletion strains, locus YNL250W, strain rad50, active compounds read low 0.993 | S. cerevisiae deletion strains, locus YNL271C, strain bni1, active compounds read low 0.995 | S. cerevisiae deletion strains, locus YNL298W, strain CLA4, active compounds read low 0.989 | S. cerevisiae deletion strains, locus YNL307C, strain MCK1, active compounds read low 1.02 | S. cerevisiae deletion strains, locus YNL322C, strain KRE1 (second series), active compounds read low 0.971 | S. cerevisiae deletion strains, locus YNL322C, strain KRE1, active compounds read low 1.01 | S. cerevisiae deletion strains, locus YNR049C, strain mso1, active compounds read low 0.985 | S. cerevisiae deletion strains, locus YNR052C, strain pop2, active compounds read low 0.99 | S. cerevisiae deletion strains, locus YOL006C, strain TOP1, active compounds read low 1.04 | S. cerevisiae deletion strains, locus YOL012C, strain htz1 0.901 | S. cerevisiae deletion strains, locus YOL147C, strain pex11, active compounds read low 1 | S. cerevisiae deletion strains, locus YOR001W, strain rrp6, active compounds read low 0.978 | S. cerevisiae deletion strains, locus YOR061W, strain CKA2, active compounds read low 1.01 | S. cerevisiae deletion strains, locus YOR069W, strain VPS5, active compounds read low 1 | S. cerevisiae deletion strains, locus YOR070C, strain gyp1, active compounds read low 0.986 | S. cerevisiae deletion strains, locus YOR080W, strain dia2, active compounds read low 0.978 | S. cerevisiae deletion strains, locus YOR083W, strain WHI5, active compounds read low 0.981 | S. cerevisiae deletion strains, locus YOR106W, strain vam3, active compounds read low 1 | S. cerevisiae deletion strains, locus YOR136W, strain idh2, active compounds read low 1 | S. cerevisiae deletion strains, locus YOR144C, strain elg1, active compounds read low 1 | S. cerevisiae deletion strains, locus YOR184W, strain ser1, active compounds read low 1 | S. cerevisiae deletion strains, locus YOR231W, strain MKK1, active compounds read low 0.965 | S. cerevisiae deletion strains, locus YOR265W, strain rbl2, active compounds read low 0.999 | S. cerevisiae deletion strains, locus YOR270C, strain vph1, active compounds read low 0.97 | S. cerevisiae deletion strains, locus YOR290C, strain snf2, active compounds read low 1 | S. cerevisiae deletion strains, locus YOR316C, strain cot1, active compounds read low 0.999 | S. cerevisiae deletion strains, locus YPL051W, strain arl3, active compounds read low 0.99 | S. cerevisiae deletion strains, locus YPL055C, strain LGE1, active compounds read low 1.01 | S. cerevisiae deletion strains, locus YPL078C, strain atp4, active compounds read low 0.985 | S. cerevisiae deletion strains, locus YPL106C, strain sse1, active compounds read low 0.964 | S. cerevisiae deletion strains, locus YPL240C, strain hsp82, active compounds read low 1.02 | S. cerevisiae deletion strains, locus YPL241C, strain CIN2, active compounds read low 1.01 | S. cerevisiae deletion strains, locus YPL256C, strain CLN2, active compounds read low 0.967 | S. cerevisiae deletion strains, locus YPR119W, strain clb2, active compounds read low 0.995 | S. cerevisiae deletion strains, locus YPR141C, strain kar3, active compounds read low 1 | S. cerevisiae deletion strains, locus YPR163C, strain tif3, active compounds read low 1.01 | S. cerevisiae deletion strains, locus YPR167C, strain met16, active compounds read low 0.998 | S. cerevisiae deletion strains, strain wtn01, active compounds read low 0.989 | S. cerevisiae strains, strain wild type, active compounds read low 1.01
